Assay outcomes deposited in PubChem BioAssay by National Center for Advancing Translational Sciences (NCATS).
G9a block = qHTS Assay for Inhibitors of Histone Lysine Methyltransferase G9a; Potency, µM (highest dose often 102 µM), without a hit: at the highest dose activity, negative = inhibition, usual class: inhibitors; AID 504332, 2011; Histone-lysine N-methyltransferase EHMT2 (Homo sapiens), Q96KQ7; G9a H3K9 monomethylation, AlphaScreen, 2 h; 350,000 tested, 8.8% active; note: % is set by controls: 0 for no effect and ±100 for the full control effect; nearly all actives have a fitted effect of over 75% in size
Target sequence (Q96KQ7 913-1193 limits assumed): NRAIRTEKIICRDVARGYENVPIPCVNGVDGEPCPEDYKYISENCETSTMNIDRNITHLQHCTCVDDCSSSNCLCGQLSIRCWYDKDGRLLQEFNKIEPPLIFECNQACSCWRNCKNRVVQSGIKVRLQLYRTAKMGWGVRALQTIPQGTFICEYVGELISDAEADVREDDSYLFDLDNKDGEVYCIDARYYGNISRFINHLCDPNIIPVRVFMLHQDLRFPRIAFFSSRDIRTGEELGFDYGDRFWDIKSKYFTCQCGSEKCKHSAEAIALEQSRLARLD
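Methyltransferase reactions run at room temperature for 2 h (20 nM enzyme, 500 nM biotin-H3K9 peptide, 20 uM SAM) after a 15 min compound preincubation; product detected by AlphaScreen beads and anti-H3K9me1 antibody.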
PLK1 PBD inh = qHTS for Inhibitors of PLK1-PDB (polo-like kinase 1 - polo-box domain): Primary Screen; AID 720504, 2013; Plk1 PBD binding of FITC phosphopeptide, fluorescence polarization; Potency, µM, for the others: max response, negative = inhibition, actives largely listed as inhibitors; 360,000 tested, 2.8% active; Serine/threonine-protein kinase PLK1 (Homo sapiens), P53350; note: series mostly up to about 57 µM; % is set by controls: 0 for no effect and ±100 for the full control effect; nearly all actives have a fitted effect of over 65% in size
12-LOX inh = Primary qHTS assay for inhibitors of human arachidonate 12S-lipoxygenase (ALOX12): Round 2; purified 12hLO, xylenol orange hydroperoxide absorbance; Potency, µM (titrated, usually from 108 µM), without a hit: top-dose activity change, negative = inhibition, most hits filed as inhibitors; 580,000 tested, 1.1% active; note: % is set by controls: 0 for no effect and ±100 for the full control effect
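Purified human 12hLO (150 nM final) in 25 mM Hepes, 0.01% Triton X-100, pH 7.0 was preincubated 15 min at room temperature with compound. Then 40 uM arachidonic acid was added, 30 min. Hydroperoxide was read by Fe-XO absorbance ratio 573/405 nm.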
HP1b binding inh = HTS for Inhibitors of HP1-beta Chromodomain Interactions with Methylated Histone Tails; AlphaScreen HP1-beta / biotin-H3K9me3 peptide binding; Potency, µM (titrated, usually from 114 µM), for the others: at the highest dose activity change, negative = inhibition, most hits filed as inhibitors; 390,000 tested, 0.56% active; note: nearly all actives have a fitted effect of over 70% in size
Target sequence (P83916 whole entry, looked up): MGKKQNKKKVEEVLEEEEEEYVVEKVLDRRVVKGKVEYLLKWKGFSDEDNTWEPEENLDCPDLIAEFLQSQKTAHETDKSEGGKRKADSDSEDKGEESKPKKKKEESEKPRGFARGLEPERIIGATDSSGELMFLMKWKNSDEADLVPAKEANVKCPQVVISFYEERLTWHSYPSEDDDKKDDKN
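Compound inhibition of the preformed complex between 50 nM HP1-beta and 50 nM biotinylated H3K9me3 peptide was read by AlphaScreen. Buffer was PBS pH 7.4 with 0.01% Tween-20. Incubations ran 30 min at room temperature, with 10 ug/mL donor/acceptor beads.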
JMJD2A Tudor = qHTS Assay for Inhibitors of JMJD2A-Tudor Domain; Lysine-specific demethylase 4A (Homo sapiens), O75164; AlphaScreen JMJD2A-Tudor / H3K4me3 peptide binding; Potency, µM (titrated, usually from 114 µM), for inactives: top-dose activity change, negative = inhibition, most hits filed as inhibitors; 390,000 tested, 4.4% active; note: % is set by controls: 0 for no effect and ±100 for the full control effect; nearly all actives have a fitted effect of over 50% in size
BAZ2B block = qHTS Assay for Inhibitors of BAZ2B. Bromodomain adjacent to zinc finger domain protein 2B (Homo sapiens), Q9UIF8. AlphaScreen BAZ2B-H3K14Ac peptide displacement. Potency, µM (top dose mostly 114 µM), for inactives: at the highest dose activity change, negative = inhibition, hits mostly inhibitors. 360,000 tested, 4.4% active; note: % is set by controls: 0 for no effect and ±100 for the full control effect; nearly all actives have a fitted effect of over 60% in size
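Complex of BAZ2B and biotin-H3K14Ac (50 nM apiece) forms over 30 min at RT, then faces library compounds up to 110 uM for another 30 min; AlphaScreen beads added, 20 min dark incubation, luminescence read.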
* hit, by the source's call; ? = inconclusive; · = no result given; ! = not confirmed by another sample; [ ] = dose if it differs, or a comment. In the library only some 9% were active in any assay of this set; here they are far more common. Calls come from the whole dose curve; as a rule, active = well fitted curve in the direction sought with a large enough effect; inconclusive = small, poorly fitted or top-dose-only effect, or another doubt; inactive = no such curve, though single readings can be large; an effect the other way counts as inactive or inconclusive. Potency is the fitted concentration of half-maximal effect.

SMILES	G9a block	PLK1 PBD inh	12-LOX inh	HP1b binding inh	JMJD2A Tudor	BAZ2B block
Cc1nc(NC(=O)CCl)sc1C(=O)N(C)C	?	-10.8%	-19.0%	39.9%	-3.4%	1.9%
COc1cccc(CNC(=O)COc2cccc(-n3cnnn3)c2)c1	?	-7.9%	?	15.7%	-11.7%	-4.3%
CC(C)(C)CCN1CC(Oc2cccc(C(=O)N3CCOCC3)c2)C1	·	·	22.4µM*	·	·	·
Cc1ccccc1-c1cc(C(=O)NCc2cccc(Br)c2)n(CC2CC(c3cccnc3)=NO2)n1 (centres undefined)	·	-7.7%	39.8µM*	17.7%	-21.5%	·
O=C(CSc1nccc(=O)[nH]1)N1CCCc2ccccc21	4.6%[59 µM]	-16.8%	-22.6%	33.5%	-9.9%	7.6%
O=C(Nc1ccc(F)cc1)N1CCOCC1	14.9%[2.33 µM]	-11.5%	-16.2%	26.2%	6.3%	7.3%
Cc1cccc(N/C=C(\[N+](=O)[O-])S(=O)(=O)c2ccccc2)c1	?	26.7µM*	?	-4.4%	?	?
O=C(CSc1nc2c([nH]c3ccccc32)c(=O)n1-c1ccccc1)NCC1CCCO1 (centres undefined)	4.1%	-12.6%	-2.3%	11.3%	-11.0%	-16.3%
CCCCCOc1ccc(Br)cc1/C(C)=N/NC1=NCCN1	8.91µM*	-21.0%	?	12.5%	-5.3%[11.4 µM]	-24.1%
Cc1ccc(-c2ccccc2NC(=O)CS(=O)CC(=O)Nc2ccc(C)c(Cl)c2)o1 (centres undefined)	35.5µM*	18.9µM*	39.8µM*	1.2%	-35.6%	-12.9%
CCc1ccccc1N/N=C(/c1ccccc1)c1ccc(Br)cc1	·	·	7.94µM*	·	·	·
Cc1c(Cl)c([N+](=O)[O-])nn1CC(=O)N1CCN(C23CC4CC(CC(C4)C2)C3)CC1	44.7µM*	-17.4%	8.8%	-5.1%	-21.0%	-4.4%
N#CC(=C(/N)Sc1ccccc1N)/C(C#N)=C(\N)Sc1ccccc1N	12.6µM*	·	31.6µM*!	·	·	·
CC1Cc2cccc3c(O)c(C(=O)c4nn[nH]n4)c(=O)n1c23 (centres undefined)	8.91µM*	-19.6%	-6.6%	60.8%	?	?
COC(=O)Nc1nnc(-c2ccncc2)s1	?	26.7µM*	?	?	-34.4%	8.3%
Nc1nonc1-c1nc2ccccc2n1CC(=O)Nc1cccc(C(F)(F)F)c1	47.2%[59 µM]	·	-18.4%	87.2%	-10.7%	0.4%
O=C(NCc1ccco1)C1CCCCN1S(=O)(=O)c1ccc(F)cc1 (centres undefined)	-8.4%[2.33 µM]	-2.5%	-17.0%	27.7%	-6.9%	0.9%
O=C(Nc1ccc(F)cc1)C(c1cccc(F)c1)N1CCN(c2cccc(C(F)(F)F)n2)CC1 (centres undefined)	·	-17.2%	-15.8%	·	·	·
OCC1(Cc2ccc(F)cc2)CCCN(CCc2ccccc2)C1 (centres undefined)	·	-12.9%	?	21.2%	-15.1%	-12.5%
Cc1ccc(Sc2c(C#N)c(-c3ccccc3)nn2C)cc1	54.4%[59 µM]	0.9%	-11.7%	190.5%	132.7%	89.2%
CC(C)NC(=O)CNC(=O)C(=O)Nc1ccc2cc[nH]c2c1	·	·	-10.9%	·	·	·
N#CCSc1nnc(-c2ccc(S(=O)(=O)N3CCOCC3)cc2)n1CC1CCCO1 (centres undefined)	-31.4%	-9.2%	0.0%	18.1%	89.1µM*	4.3%
COc1ccccc1OCC(=O)N(Cc1ccc(N(C)C)cc1)CC1CCCO1 (centres undefined)	?	·	-8.4%	9.2%	?	?
Cc1nn(-c2nnc(NCc3ccccc3)nn2)c(C)c1Br	12.6µM*	-7.1%	?	?	50.1µM*	35.5µM*
